The panel holds about 83,000 compounds, 20% with a hit somewhere; the sample as a whole holds those more often.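 Each cell line was grown in a 96-well plate and treated with one concentration of compound for 48 hours. Values below 10 were considered active.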 Unmarked numbers belong to inactive results. Active and inactive are the calls of the source.

We go through 15 compounds from PubChem BioAssay (NCI).

Among the test systems are HCT-15 colon; HT29 colon; SNB-19 CNS; PC-3 prostate; SK-MEL-5 melanoma; UACC-62 melanoma; LOX IMVI melanoma; SK-MEL-28 melanoma; U251 CNS.
Assay in all cases: NCI-60 one-dose screen, 48 h (100 = growth as untreated, 0 = no growth, -100 = all killed)
Conditions in all cases: 10 µM unless noted

With `COC(=O)[C@H](Cc1cn(C)cn1)NC(=O)[C@H](Cc1ccccc1)NC(=O)Nc1cc(C(F)(F)F)cc(C(F)(F)F)c1`, the growth with HCT-15 colon was -77.3% [100 µM] (active); in the assay on HT29 colon, -82.4% [100 µM] (active); with SNB-19 CNS, -95.9% [100 µM] (active); in the assay with PC-3 prostate, -95.6% [100 µM] (active); with SK-MEL-5 melanoma it was -97.1% [100 µM] (active); in the assay on UACC-62 melanoma, -97.4% [100 µM] (active). Also, the growth with LOX IMVI melanoma was -84.7% [100 µM] (active); in the assay with SK-MEL-28 melanoma it was -96.6% [100 µM] (active).

`COc1ccc(-c2nc3sc4c(c3c(=O)[nH]2)CCCCCC4)cc1`: the growth in the assay with HCT-15 colon is 27.7%; in the assay with HT29 colon, 14.3%; in the assay with SNB-19 CNS, 66%; in the assay on U251 CNS, 46.8%; in the assay on PC-3 prostate it was 70.2%; in the assay with SK-MEL-5 melanoma it was 53.1%. Moreover, the growth is 24.6% with UACC-62 melanoma and 62.1% with SK-MEL-28 melanoma.

As for `Cc1ccccc1NC(=O)N/C(N)=N/c1nc2ccccc2s1`, the growth in the assay on HCT-15 colon was 20.2%; in the assay on HT29 colon, 5% (active); in the assay with SNB-19 CNS, 31.8%; with U251 CNS, 20.3%; with PC-3 prostate, 36.3%; in the assay on UACC-62 melanoma, 38.8%. The growth in the assay on LOX IMVI melanoma was 21.7%; in the assay on SK-MEL-28 melanoma it was 54.6%.

Take `Nc1nc(Nc2ccccc2SSc2ccccc2Nc2nc(N)nc(C(Cl)(Cl)Cl)n2)nc(C(Cl)(Cl)Cl)n1`: the growth in the assay on HCT-15 colon is 41%; with HT29 colon, 97.4%; in the assay on SNB-19 CNS it was 70.2%; with U251 CNS, 32.1%; in the assay on SK-MEL-5 melanoma, 50.9%; in the assay on UACC-62 melanoma, 70%. In addition, the results for the growth in the assay with LOX IMVI melanoma and in the assay on SK-MEL-28 melanoma were -24.3% (active) and 89.2%, respectively.

Turning to `CCCCCCCCCCCCCCCCNC(=O)Nc1ccc2ccccc2c1`, the growth was 103% in the assay with HCT-15 colon; 107% in the assay on HT29 colon; 96.9% in the assay with SNB-19 CNS; 105% with U251 CNS; 91.5% in the assay on PC-3 prostate; 99.4% with SK-MEL-5 melanoma. For the same compound, the growth in the assay on UACC-62 melanoma is 92.7%; in the assay with LOX IMVI melanoma, 101%; with SK-MEL-28 melanoma, 108%.

On to `O=C(O)CNC(=O)C1(N2C(=O)c3ccccc3C2=O)CCCC1`, for which the growth in the assay with HCT-15 colon is 106%; in the assay with HT29 colon, 105%; in the assay with SNB-19 CNS, 99%; with U251 CNS, 107%; in the assay on PC-3 prostate, 104%; in the assay on SK-MEL-5 melanoma it was 100%. The growth in the assay with UACC-62 melanoma is 94.5%; in the assay on LOX IMVI melanoma, 97.2%; with SK-MEL-28 melanoma, 104%.

On to `O=C(c1ccccc1)c1ccc(Oc2ccc([N+](=O)[O-])cc2[N+](=O)[O-])cc1`, for which the growth was 2.7% (active) in the assay on HCT-15 colon; 2.81% (active) in the assay with HT29 colon; 77.4% in the assay with SNB-19 CNS; 35% in the assay with U251 CNS; 32.2% in the assay on SK-MEL-5 melanoma; 62% with UACC-62 melanoma. Further, the growth was 5.97% (active) in the assay with LOX IMVI melanoma and 101% with SK-MEL-28 melanoma.

Consider `C[C@@H]1CN(c2nc3c(cc2F)c(=O)c(C(=O)O)cn3C(C)(C)C)C[C@H](C)N1`, for which the growth with HCT-15 colon is 106%; with HT29 colon, 95.8%; in the assay on SNB-19 CNS it was 106%; in the assay on U251 CNS, 103%; in the assay with PC-3 prostate, 89.1%; in the assay on UACC-62 melanoma, 90%. For the same compound, the growth with LOX IMVI melanoma was 90.5%; with SK-MEL-28 melanoma, 122%.

As to `NS(=O)(=O)c1ccc(-n2nc(-c3ccc(Br)cc3)ccc2=O)cc1`, the growth is 43% [100 µM] in the assay with HCT-15 colon; 63.9% [100 µM] in the assay with HT29 colon; 36.5% [100 µM] in the assay on SNB-19 CNS; 11.2% [100 µM] in the assay on U251 CNS; 78.2% [100 µM] with PC-3 prostate; 65.1% [100 µM] with SK-MEL-5 melanoma. The figures for the growth with UACC-62 melanoma, with LOX IMVI melanoma and with SK-MEL-28 melanoma were 53.6% [100 µM], 68.1% [100 µM] and 80.9% [100 µM], respectively.

`Cc1cc(C)c(C(=O)c2cccs2)c(C)c1`: the growth in the assay on HCT-15 colon was 102%; in the assay with HT29 colon, 98.4%; in the assay with SNB-19 CNS, 99.6%; in the assay on U251 CNS it was 97.5%; in the assay on PC-3 prostate it was 89.5%; in the assay with UACC-62 melanoma, 97%. In addition, the values for the growth with LOX IMVI melanoma and in the assay on SK-MEL-28 melanoma were 102% and 114%, respectively.

In the case of `Nc1ccccc1C#Cc1ccccc1C#Cc1ccc(OCCCCCCOc2ccc(C#Cc3ccccc3C#Cc3ccccc3N)cc2)cc1`, the growth in the assay on HCT-15 colon is 106%; with HT29 colon, 108%; in the assay on SNB-19 CNS it was 112%; with U251 CNS, 100%; in the assay on PC-3 prostate, 97%; with SK-MEL-5 melanoma, 82.4%. Also, the growth in the assay on UACC-62 melanoma was 96.6%; with LOX IMVI melanoma, 103%; with SK-MEL-28 melanoma, 109%.

With `N#Cc1c(NC(=O)c2ccco2)[n+]([O-])c2cc(Cl)c(Cl)cc2[n+]1[O-]`, the growth was 111% in the assay on HCT-15 colon; 103% in the assay on HT29 colon; 111% in the assay with SNB-19 CNS; 102% with U251 CNS; 125% in the assay with PC-3 prostate; 94.8% in the assay on SK-MEL-5 melanoma. The growth with UACC-62 melanoma was 85.2%; with LOX IMVI melanoma it was 90.5%; in the assay with SK-MEL-28 melanoma it was 104%.

For `O=CN1N=C(c2ccc(Cl)cc2)CC1c1cccc(Nc2ccnc3cc(Cl)ccc23)c1` (stereo not drawn), the growth in the assay with HCT-15 colon is 16.9%; with HT29 colon it was 3.98% (active); in the assay on SNB-19 CNS, 43.3%; in the assay with U251 CNS it was 13%; in the assay on PC-3 prostate, 12.8%; with SK-MEL-5 melanoma it was -63.2% (active). Further, the results for the growth in the assay on UACC-62 melanoma, with LOX IMVI melanoma and in the assay on SK-MEL-28 melanoma were 30.3%, 11.3% and 39.3%, respectively.

For the compound `Cc1[nH]cnc1/C=C1\SC(N2CCCCC2)=NC1=O`, the growth was 107% in the assay with HCT-15 colon; 108% in the assay on HT29 colon; 102% in the assay on SNB-19 CNS; 108% in the assay on U251 CNS; 106% in the assay on PC-3 prostate; 103% in the assay on SK-MEL-5 melanoma. Also, the growth in the assay with UACC-62 melanoma is 100%; in the assay on LOX IMVI melanoma it was 97.7%; with SK-MEL-28 melanoma, 119%.

Consider `Nc1nc(Nc2ccccc2SSc2ccccc2Nc2nc(N)nc(-c3ccc(I)cc3)n2)nc(-c2ccc(I)cc2)n1`, for which the growth in the assay on HCT-15 colon is 36.4%; in the assay on HT29 colon, 97.8%; in the assay with SNB-19 CNS it was 37.4%; in the assay with U251 CNS, 34.5%; with PC-3 prostate it was 19.1%; in the assay on SK-MEL-5 melanoma, 81.4%. The growth was 81.6% in the assay on UACC-62 melanoma, -0.613% (active) in the assay with LOX IMVI melanoma and 94.7% in the assay with SK-MEL-28 melanoma.
